# From PubChem BioAssay AID652268 (The Scripps Research Institute Molecular Screening Center, 2013)
# The campaign covered roughly 1,600 compounds. About 160 (10%) were called active. These entries were drawn from the full list. Unmarked numbers belong to inactive results. Cut-off read from the data, not from the text of the source: active = activation above about 1.3%; inactive = the rest.
# Experiment: nonspecific cAMP agonists in parental HEK-CNG cells, counter-screen for GalR3 antagonist project, cell-based, fluorescence, high throughput (AID 652268)
# Details: HEK293-CNG parental cells, cAMP membrane potential fluorescence; at 3 µM; stronger effect = higher value; normalised: DMSO wells 0%, forskolin wells 100%
row,Structure (SMILES),activation
1,CCCOc1ccc(Cc2c(Cl)nc(SC)nc2NC)cc1,1.12%
2,O=C(CC1C(=O)NCCN1CC(c1ccccc1)c1ccccc1)NCCc1cn[nH]c1 (configuration not stated),0.5%
3,CCn1c(-c2cc(OC)ccc2OC)csc1=Nc1c(C)n(C)n(-c2ccccc2)c1=O,0.13%
4,Cc1c(Cl)cccc1NC(=O)CSc1ccc(-c2cccnc2)nn1,0.04%
5,CSc1nc(N)c(C#N)c(-c2ccccc2Cl)c1C#N,-0.24%
6,OC[C@@H]1CN(Cc2ccc(-c3ccccc3)cc2)C[C@H](n2cnc3c(NC4CCCC4)ncnc32)O1,-0.91%
7,CCN1/C(=C\c2ccc3ccccc3[n+]2CC)Sc2cc(C)ccc21,8.28% (active)
8,COCCN1Cc2cccc(C(=O)Nc3ccccc3OC)c2C1=O,0.15%
9,Cn1c(CN2CCOCC2)nc2cc(NC(=O)c3ccc(Cl)cc3)ccc21,0.05%
10,CCCn1nc(C(=O)NNC(=O)CSCC(=O)Nc2cc(C)on2)c2ccccc2c1=O,0.16%
11,CCN(CC(=O)NCc1ccc(Cl)cc1)C(=O)CSc1ccccc1,-0.45%
12,O=C(NC(Nc1nc2ccc([N+](=O)[O-])cc2s1)(C(F)(F)F)C(F)(F)F)c1ccccc1,9.23% (active)
13,COc1ccc(-c2[nH]nc3c2C(c2ccncc2)C(C#N)=C(N)O3)cc1 (configuration not stated),0.22%
14,COc1ccc(C2CC(=O)Nc3sc(=N)c4c(N)c(C#N)c(N)nc4c32)cc1OC (configuration not stated),-0.03%
15,CN(Cc1cccnc1)C(=O)c1cc(COc2ccc3ncccc3c2)on1,-0.15%
16,COCCNC(=O)/C(C#N)=C/c1cccc(OCc2ccccc2)c1,0.53%
17,O=C(Nc1ccccc1Cl)/C(Cl)=C(\Cl)S(=O)c1ccccc1 (configuration not stated),3.18% (active)
18,O=C(Nc1ccc(CSc2ccccc2)cc1)c1ccc(CN2CCOCC2)cc1,-1.27%
19,O=C(/C=C/c1c(F)cccc1Cl)Nc1nn[nH]n1,0.23%
20,COC(=O)c1cccc([N+](=O)[O-])c1CS(=O)(=O)c1ccc(C)cc1,-0.01%
21,CC(CCc1ccccc1)NCC(O)c1cccc([N+](=O)[O-])c1 (configuration not stated),0.27%

row,Structure (SMILES),activation
1,c1ccc(Cc2ccc(OCCn3ccnc3)cc2)cc1,-0.02%
2,Cc1c(C=O)c2ccccc2n1CC(=O)O,0.2%
3,CCOC(=O)c1c(NC(=O)CSc2nccc(=O)[nH]2)sc(C)c1C,-1.63%
4,COc1ccc(NS(=O)(=O)c2ccc(NC(=O)c3ccc(N(C)S(C)(=O)=O)cc3)cc2)cc1,-0.8%
5,COc1ccc(OC)c(NC(=O)CSc2nc(N)c(-c3ccccc3)c(=O)[nH]2)c1,0.95%
6,CCOc1ccc(Br)cc1CSC(=N)N,3.59% (active)
7,COc1ccc(C(=O)COC(=O)COc2ccc(C)c(C)c2)cc1,0.4%
8,COC(=O)c1ccc(/C=N/N2C(C)CCCC2C)cc1 (configuration not stated),0.27%
9,CC1(C)CC(N2CCN(C(c3ccccc3)c3ccccc3)CC2)=CC(=[N+]2CCCCC2)C1,10.7% (active)
10,CCOC(=O)c1cc2n(c1C)-c1ccccc1C2=O,0.34%
11,CNC(=O)NC(=O)CSc1nnc(-c2ccc(F)cc2)n1CC1CCCO1 (configuration not stated),0.01%
12,COc1cc2c(cc1OC)C(c1cccc([N+](=O)[O-])c1)=NCC2,0.46%
13,CC(=O)c1c(C)[nH]c(C(=O)COC(=O)c2cccc(S(=O)(=O)N(C)c3ccccc3)c2)c1C,-0.83%
14,COc1ccc(N(C(=O)CNC(=O)c2ccco2)C(C(=O)NCC2CCCO2)c2ccccc2)cc1Cl (configuration not stated),-0.24%
15,O=C(CC(O)(C(F)(F)F)C(F)(F)F)Nc1ccc(Cl)c(Cl)c1,1.84% (active)
16,CCOc1ccc(C(C)=O)cc1COC(=O)c1cnc(Cl)c(Cl)c1,4.48% (active)
17,Nc1nonc1-n1nnc(C(=O)N/N=C/c2cc(Br)ccc2O)c1CSC1=NCCS1,0.22%
18,COc1ccc(-c2csc(-c3cccs3)n2)cc1OC,0.07%
19,CC(C)[C@@H](C(=O)OCC(=O)c1ccc2c(c1)NC(=O)CO2)N1C(=O)c2ccccc2C1=O,0.06%
20,CSc1nccc(NC(=O)c2ccc(C(C)(C)C)cc2)n1,0.22%
21,Cn1c(N)c(C(=O)COC(=O)c2cnc(Cl)c(Cl)c2)c(=O)n(C)c1=O,0.4%
